SENP8 block-1: blocks human SENP8 cleavage of Nedd8 substrate. recombinant SENP8, Nedd8 substrate fluorescence. inhibition, % at 20 µM. 360,000 tested, 0.64% active. AID 602440. Q96LD8; in the data active means inhibition mostly above about 40%, no sharp cut-off; inactive means mostly below about 27%
Platelet DG rel: modulates dense granule release in human platelets; human platelet-rich plasma, SFLLRN dense granule ATP release, luminescence; inhibition, %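 (compounds screened at 7.5 µM in platelet-rich plasma)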; 300,000 tested, 0.22% active; AID 1663;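 active means mean replicate score, as percent of positive control, at or above 50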
SENP6 inh: SENP6 protease inhibition | Recombinant SENP6 catalytic domain, aminoluciferin luminescence | Q9GZR1 | 330,000 tested, 1.8% active | AID 2599 | inhibition, % at 10 µM;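 active means inhibition above about 50% at the single tested dose, limit read from the data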
SENP7 block: blocks the human protease SENP7. recombinant SENP7, Z-RLRGG-aminoluciferin luminescence, 40 min. inhibition, % at 5 µM. 330,000 tested, 1.5% active;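 active means inhibition above about 50% at the single test dose, limit read from the data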
HSP90 refold inh: HSP90 refolding inhibition in rabbit reticulocyte lysate; 290,000 tested, 0.91% active; AID 1789; inhibition, % at 5.6 µM; luciferase refolding luminescence, 3 h;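 active means inhibition above the screen-wide mean plus 3 SD, computed separately per campaign, cut at about 16% in these data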;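 further: inhibitors lower the luminescence because luciferase stays unfolded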
SENP8 block-2: blocks the human protease SENP8 | 330,000 tested, 1.2% active | inhibition, % at 10 µM | AID 2540 | purified SENP8, Z-RLRGG-aminoluciferin cleavage, luminescence; in the data active means inhibition above about 50%
HSP90 confirm: confirmation of HSP90 inhibitors; shares compounds with HSP90 refold inh; rabbit reticulocyte lysate, luciferase refolding luminescence, 3 h; inhibition, % at 5.9 µM; 2,300 tested, 64% active; in the data active means inhibition above about 18%
luciferase ctr: blocks native firefly luciferase in HSP90 counter-screen; shares compounds with HSP90 refold inh; purified native firefly luciferase, luminescence; inhibition, % at 5.9 µM; 2,300 tested, 48% active;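 active means inhibition above the mean inhibition of all tested sample wells plus 3 SD, cut at about 10% in these data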
Target sequence (P08659 whole entry, looked up): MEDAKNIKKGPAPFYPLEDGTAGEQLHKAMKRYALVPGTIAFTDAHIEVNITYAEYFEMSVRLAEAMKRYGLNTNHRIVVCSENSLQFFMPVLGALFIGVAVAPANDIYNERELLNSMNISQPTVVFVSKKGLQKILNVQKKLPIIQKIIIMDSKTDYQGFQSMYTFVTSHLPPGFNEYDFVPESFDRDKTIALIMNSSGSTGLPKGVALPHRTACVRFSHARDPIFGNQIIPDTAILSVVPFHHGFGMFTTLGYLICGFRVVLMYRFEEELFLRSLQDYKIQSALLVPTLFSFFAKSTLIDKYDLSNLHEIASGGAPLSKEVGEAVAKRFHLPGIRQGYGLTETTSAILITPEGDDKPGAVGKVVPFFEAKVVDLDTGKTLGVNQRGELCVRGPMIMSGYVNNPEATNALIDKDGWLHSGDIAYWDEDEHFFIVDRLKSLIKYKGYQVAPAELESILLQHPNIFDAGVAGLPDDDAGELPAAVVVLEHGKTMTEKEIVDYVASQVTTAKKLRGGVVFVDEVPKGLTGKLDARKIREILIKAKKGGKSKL
Of the large screens only hits and unclear results are named; the others gave an inactive call (follow-up assays come after a bar, where shown). The list is not random: actives were taken first. Their share in the collection is about 2.8%.

Cc1ccc(C(=O)OCC(=O)c2cc(C)n(CC3CCCO3)c2C)cc1 (stereo unspecified)	HSP90 refold inh 32 | HSP90 confirm 35 | luciferase ctr 32
O=C(CSc1nnnn1-c1ccccc1)N1CCc2ccccc2C1	none
Cc1cc(C(=O)CSc2nncs2)c(C)n1Cc1ccco1	HSP90 refold inh 22 | HSP90 confirm 55 | luciferase ctr 41
CCC(C)C(NC(=O)c1ccccc1)C(=O)N1CCN(C(=O)c2ccccc2)CC1 (stereo unspecified)	none (no result: Platelet DG rel, SENP6 inh, SENP7 block, HSP90 refold inh, SENP8 block-2)
COc1ccccc1-c1csc(C(O)(c2ccccc2)C(F)(F)F)n1 (stereo unspecified)	none (no result: Platelet DG rel, SENP6 inh, SENP7 block, HSP90 refold inh, SENP8 block-2)
N#C/C(=C(/O)CSc1ccccn1)c1nc2ccccc2s1	none
COc1ccc(-c2cc(C(=O)N3CCOCC3)c3ccccc3n2)cc1OC	none (no result: HSP90 refold inh)
CCN(CC)S(=O)(=O)c1ccc(C)c(NC(=O)CN2CCN(Cc3ccccc3)CC2)c1	HSP90 refold inh 28.8 | HSP90 confirm inactive | luciferase ctr inactive
COc1cccc(-c2cnc(C(O)c3ccc(Cl)cc3)[nH]2)c1 (stereo unspecified)	none (no result: Platelet DG rel, SENP6 inh, SENP7 block, HSP90 refold inh, SENP8 block-2)
Cc1ccc(C(=O)Nc2cccc(NC(=O)c3cccnc3)c2)cc1	HSP90 refold inh 38 | HSP90 confirm inactive | luciferase ctr inactive
CC(=O)Nc1ccc(SCC(=O)c2cc(C)n(Cc3cccs3)c2C)cc1	none
CCn1c(C)nc2cc(N)ccc21	HSP90 refold inh 34 | HSP90 confirm inactive | luciferase ctr inactive
O=C(O)c1ccc(Nc2nc3c(s2)CCCC3)cc1	SENP6 inh 99, SENP7 block 100, HSP90 refold inh 67, SENP8 block-2 96 | HSP90 confirm 91 | luciferase ctr 80
Cc1ccc(CN2C(=O)c3ccccc3C2c2nnnn2-c2c(C)cccc2C)cc1 (stereo unspecified)	none (no result: Platelet DG rel, SENP6 inh, SENP7 block, HSP90 refold inh, SENP8 block-2)
COc1cccc(C(=O)Nc2ccc(NC(=O)C(C)(C)C)cn2)c1	HSP90 refold inh 33 | HSP90 confirm 48 | luciferase ctr 37
CCOc1ncccc1C(=O)Nc1ccc(C)cn1	none
Cc1cc(C(=O)CSc2nnc(N)s2)c(C)n1Cc1cccs1	HSP90 refold inh 28 | HSP90 confirm 65 | luciferase ctr 59
CN(C)C1(CNC(=O)C2CCN(S(=O)(=O)c3ccccc3C(F)(F)F)CC2)CCCCC1	none
CC1(C(=O)NCc2ccccc2)CN(S(C)(=O)=O)CC(=O)N1CCc1ccccc1F (stereo unspecified)	none (no result: Platelet DG rel, SENP6 inh, SENP7 block, HSP90 refold inh, SENP8 block-2)
CN(C)c1ccc(Nc2nc(N)c3ccccc3n2)cc1	Platelet DG rel 80, SENP6 inh 96, SENP7 block 99, HSP90 refold inh 71, SENP8 block-2 95 | HSP90 confirm 92 | luciferase ctr 78
CCC(=O)N1CCc2cc(S(=O)(=O)N(CC)c3cccc(C)c3)ccc21	HSP90 refold inh 62 | HSP90 confirm inactive | luciferase ctr inactive
COc1ccc(C(CC(=O)O)NC(C)=O)cc1OC (stereo unspecified)	HSP90 refold inh 18 | HSP90 confirm inactive | luciferase ctr inactive
O=c1oc2ccc(Cl)cc2nc1/C=C(\O)c1ccco1	HSP90 refold inh 82 | HSP90 confirm 79 | luciferase ctr inactive
CCN(CCO)c1ccc(N=Nc2cc(C)[nH]n2)cc1	HSP90 refold inh 57 | HSP90 confirm 76 | luciferase ctr 68
COc1cccc(CNc2nc(NC(C)C)nc3ccsc23)c1	none (no result: Platelet DG rel, SENP6 inh, SENP7 block, HSP90 refold inh, SENP8 block-2)
COc1cc(NC(=O)c2ccc(Cl)cc2)c(Cl)cc1NC(=O)c1cccnc1	HSP90 refold inh 45 | HSP90 confirm inactive | luciferase ctr inactive
Cc1csc(SCC(=O)c2cc(C)n(Cc3cccs3)c2C)n1	HSP90 refold inh 65 | HSP90 confirm 85 | luciferase ctr 81
CCc1nnc(NC(=O)c2n[nH]c(=O)c3ccccc23)s1	HSP90 refold inh 26.4 | HSP90 confirm inactive | luciferase ctr inactive
CN(C(=O)COC(=O)c1ccc2ccccc2n1)C1CCCCC1	none (no result: Platelet DG rel, HSP90 refold inh)
CCOC(=O)/C(C#N)=C/c1cc(C)n(-c2ccccc2)c1C	HSP90 refold inh 54.3 | HSP90 confirm 65.3 | luciferase ctr 64.5
CCOc1ccc(Nc2nc(N)c3ccccc3n2)cc1	Platelet DG rel 90, SENP6 inh 96, SENP7 block 101, HSP90 refold inh 60, SENP8 block-2 96 | HSP90 confirm 74 | luciferase ctr 61
O=C(O)c1ccccc1NN=Cc1ccccc1	none (no result: Platelet DG rel, SENP6 inh, SENP7 block, HSP90 refold inh, SENP8 block-2)
Cc1cc(C)c(-c2csc(NC(=O)C3=COCCO3)n2)c(C)c1	none (no result: HSP90 refold inh)
COc1cccc(NC(=O)Cn2nnc(C(=O)Nc3ccccc3)c2N)c1	none
Cc1ccc(S(=O)(=O)N/N=C\c2ccc3c(c2)OCO3)c(C)c1	none
Cc1ccc(C(=O)NCc2ccc(N3CCN(C)CC3)cc2)cc1C	HSP90 refold inh 22 | HSP90 confirm inactive | luciferase ctr inactive
O=C(CCCN1C(=O)/C(=C\c2ccccc2)SC1=S)Nc1ccc(O)cc1C(=O)O	none
COc1ccc(NC2=C(C(C)=O)C(c3ccc(OC)cc3)C(C(C)=O)C(C)(O)C2)cc1 (stereo unspecified)	HSP90 refold inh 31 | HSP90 confirm inactive | luciferase ctr inactive
O=C1CC=Nc2ccc([N+](=O)[O-])cc21	none (no result: Platelet DG rel, SENP6 inh, SENP7 block, HSP90 refold inh, SENP8 block-2)
COc1ccc(CN(C)C(=O)c2ccncc2)c(OC)c1	none
Cc1sc2c(c1C)c(=O)nc1scc(C)n12	none (no result: SENP8 block-1, Platelet DG rel, SENP6 inh, SENP7 block, SENP8 block-2)
O=C1[C@@H](Oc2ccccc2)[C@@H](c2cnc3ccccc3c2)N1c1ccccc1	none (no result: Platelet DG rel, SENP6 inh, HSP90 refold inh, SENP8 block-2)
Nc1cc2nsnc2cc1Br	SENP8 block-1 93, SENP6 inh 96, SENP7 block 95, HSP90 refold inh 25, SENP8 block-2 97 | HSP90 confirm inactive | luciferase ctr inactive
c1ccc(NCCC2OCC3(CO2)COC(CCNc2ccccc2)OC3)cc1 (stereo unspecified)	none (no result: Platelet DG rel, SENP6 inh, SENP7 block, HSP90 refold inh, SENP8 block-2)
NC(=O)C1CC2(C1)CC(C(N)=O)C2 (stereo unspecified)	none (no result: Platelet DG rel, SENP6 inh, SENP7 block, HSP90 refold inh, SENP8 block-2)
Cc1oc(-c2ccc3c(c2)OCCO3)cc1C(=O)NC(CCC(=O)O)C(=O)O (stereo unspecified)	HSP90 refold inh 63.8 | HSP90 confirm 77.3 | luciferase ctr 33.1
Cc1cccc(NS(=O)(=O)c2ccc(C)c(C(=O)NCC(c3ccco3)N3CCCCC3)c2)c1 (stereo unspecified)	none (no result: Platelet DG rel, HSP90 refold inh)
Cc1cc(/C=C(\C#N)C(=O)N2CCOCC2)c(C)n1C1CCCC1	HSP90 refold inh 37 | HSP90 confirm 52 | luciferase ctr 48
COCCN(Cc1nc(-c2ccc(-c3ccccc3)cc2)oc1C)C(C)C	HSP90 refold inh 85.3 | HSP90 confirm 88.9 | luciferase ctr 20.6
COc1ccc(NC(=O)c2cccnc2)cc1	HSP90 refold inh 23 | HSP90 confirm inactive | luciferase ctr inactive
Cc1nc2sc(-c3ccccc3)cc2c(=O)n1N	Platelet DG rel 80, SENP6 inh 95, SENP7 block 99, HSP90 refold inh 19, SENP8 block-2 96 | HSP90 confirm 77 | luciferase ctr 66
CCC(=O)N(CC)Cc1cc(=O)[nH]c2ccccc12	none

Screens (PubChem BioAssay)
